# Assay results taken from PubChem BioAssay.
# The source made the active and inactive calls. Unless noted, how the calls were made is not given here.
# How the values were obtained:
# [1] = tested on: Wnt5a (protein binding on small-molecule microarray); test: Wnt5a binders on small-molecule microarray, primary screen, biophysical, 635/667 nm fluorescence (AID 1142); settings: 635 nm fluorescence, higher = more signal;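 further: fluorescence read at 667 nm with signal to noise per printed feature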
# [2] = cell viability in Huh7 cells, primary screen, cytotoxicity control for HCV replication inhibitor project, CellTiter-Glo luminescence, basal, 48 h (AID 1143); settings: Huh7 HCV replicon, higher = more signal, called active from +8 up or from −8 down;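 further: Huh7 hepatoma cells carrying a hepatitis C replication reporter with no stimulus; test concentration not given here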
# [3] = P. aeruginosa biofilm formation inhibitors, primary screen, PAO1 strain, BacTiter-Glo luminescence, LB-PBS (AID 1144); settings: 12 h, higher = more signal
# [4] = CREB reporter modulators without forskolin, primary screen, cell-based, PC12, CRE-LacZ reporter, unstimulated (AID 1145); settings: no forskolin, luminescence, 4.5 h, higher = more signal, called active from +8 up or from −8 down
# [5] = CREB reporter modulators under forskolin, primary screen, cell-based, PC12, CRE-LacZ reporter, forskolin-stimulated (AID 1146); settings: luminescence, 4.5 h, higher = more signal, called active from +8 up or from −8 down;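 further: PC12 cells with 6xCRE LacZ reporter stimulated by forskolin 10 µM; beta-galactosidase reporter signal reflecting CREB driven transcription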
# [6] = target: Streptavidin (Streptomyces avidinii) (UniProt P22629); test: streptavidin binders on small-molecule microarray, primary screen, artefact control for SMM compound annotation, biophysical, 635/667 nm fluorescence (AID 1147); settings: streptavidin binding, higher = more signal;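 further: signal reflects streptavidin binding to arrayed compounds as a control protein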
# [7] = small-molecule binders of probe aInhba, primary screen, biochemical, small-molecule microarray, 635/667 nm fluorescence (AID 1148); settings: higher = more signal;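 further: score merges 667nm spot fluorescence with signal-to-noise for antibody binding to printed compounds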
# [8] = target: Torsin-1A (Homo sapiens) (UniProt O14656); test: torsin A binders from cell lysate, primary screen, small-molecule microarray, wild-type, 635/667 nm (AID 1149); settings: COS7 hTOR1A-WT lysate, 635 nm fluorescence, higher = more signal
# [9] = target: Torsin-1A (Homo sapiens) (UniProt O14656); test: small-molecule binders of mutant TOR1A in lysate, primary screen, cell lysate, small-molecule microarray, COS7 lysate, 635/667 nm fluorescence (AID 1150); settings: COS7 hTOR1A mutant lysate, 635 nm fluorescence, higher = more signal;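 further: score pools 667 nm emission and signal to noise measuring lysate protein binding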
# [10] = tested on: Sonic hedgehog protein (Shh); test: small-molecule binders of Shh protein, primary screen, biochemical, small-molecule microarray, 635/667 nm fluorescence (AID 1151); settings: small-molecule microarray binding, 635 nm fluorescence; higher = more signal;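 further: Shh protein binding to compounds spotted on small-molecule microarray slides; score combines spot fluorescence intensity with signal-to-noise across triplicate slides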
# [11] = E. coli DRC41 culture turbidity changes, primary screen, E. coli filamentation inducer project, strain DRC41, OD650, 48 h (AID 1152);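 further: E. coli MC1000 strain DRC41 lacking acrAB efflux pump and sulA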; settings: E. coli DRC41 (acrAB sulA), higher = more signal, called active from +8 up or from −8 down
# [12] = small-molecule binders of probe aLefty1, primary screen, biochemical, small-molecule microarray, 635/667 nm fluorescence (AID 1153); settings: higher = more signal;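 further: score merges spot fluorescence with signal-to-noise ratio from the scanned slide images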
# [13] = PSAC antagonists in infected red cells, primary screen, cell-based, P. falciparum Indochina, OD700, 1 h (AID 1154); settings: P. falciparum Indochina infected RBC osmotic lysis, higher = more signal, called active from +8 up or from −8 down
# [14] = PSAC antagonists in infected red cells, primary screen, cell-based, P. falciparum Indochina, OD700, 2 h (AID 1155);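 further: lysis reports solute entry through the parasite surface anion channel PSAC; channel blockers reduce lysis of infected cells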; settings: P. falciparum Indochina infected erythrocytes, osmotic lysis OD700; higher = more signal, called active from +8 up or from −8 down
# [15] = osmotic lysis modulators in infected erythrocytes, primary screen, PSAC antagonist project, cell-based, P. falciparum Indochina, OD700, 3 h (AID 1156); settings: higher = more signal, called active from +8 up or from −8 down
# [16] = PSAC antagonists in infected red cells, primary screen, cell-based, P. falciparum Indochina, OD700, 18 h (AID 1157); settings: P. falciparum Indochina infected erythrocytes, osmotic lysis OD700, 18 h; higher = more signal, called active from +8 up or from −8 down
# [17] = modulators of S6 phosphorylation in cells, primary screen, cell-based, A549, cytoblot, luminescence, serum-stimulated (AID 1158); settings: A549 phospho-S6 cytoblot, 5 h, higher = more signal;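 further: serum-stimulated A549 lung adenocarcinoma cells; signal is phosphorylated S6 detected by cytoblot immunostaining with HRP secondary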
# [18] = target: NADPH oxidase 2 (Homo sapiens) (UniProt P04839); test: NOX2-dependent H2O2 signal modulators, primary screen, NOX inhibitor project, cell-based, HEK293-NOX2, PMA-stimulated, Amplex Red fluorescence (AID 1159); settings: 45 min, higher = more signal, called active from +8 up or from −8 down; further: test concentration not given here
# [19] = target: NADPH oxidase 4 (Homo sapiens) (UniProt Q9NPH5); test: NOX4-dependent H2O2 signal modulators, primary screen, NOX inhibitor project, cell-based, HEK293-NOX4, tetracycline-induced, Amplex Red fluorescence (AID 1160); settings: 45 min, higher = more signal, called active from +8 up or from −8 down
# [20] = target: NADPH oxidase 5 (Homo sapiens) (UniProt Q96PH1); test: NOX5-dependent H2O2 signal modulators, primary screen, NOX inhibitor project, cell-based, HEK293-NOX5, Amplex Red fluorescence (AID 1161); settings: HEK293-NOX5, ionomycin, 45 min, higher = more signal
# Sequence of NADPH oxidase 5 (Homo sapiens) (Q96PH1 whole entry, looked up): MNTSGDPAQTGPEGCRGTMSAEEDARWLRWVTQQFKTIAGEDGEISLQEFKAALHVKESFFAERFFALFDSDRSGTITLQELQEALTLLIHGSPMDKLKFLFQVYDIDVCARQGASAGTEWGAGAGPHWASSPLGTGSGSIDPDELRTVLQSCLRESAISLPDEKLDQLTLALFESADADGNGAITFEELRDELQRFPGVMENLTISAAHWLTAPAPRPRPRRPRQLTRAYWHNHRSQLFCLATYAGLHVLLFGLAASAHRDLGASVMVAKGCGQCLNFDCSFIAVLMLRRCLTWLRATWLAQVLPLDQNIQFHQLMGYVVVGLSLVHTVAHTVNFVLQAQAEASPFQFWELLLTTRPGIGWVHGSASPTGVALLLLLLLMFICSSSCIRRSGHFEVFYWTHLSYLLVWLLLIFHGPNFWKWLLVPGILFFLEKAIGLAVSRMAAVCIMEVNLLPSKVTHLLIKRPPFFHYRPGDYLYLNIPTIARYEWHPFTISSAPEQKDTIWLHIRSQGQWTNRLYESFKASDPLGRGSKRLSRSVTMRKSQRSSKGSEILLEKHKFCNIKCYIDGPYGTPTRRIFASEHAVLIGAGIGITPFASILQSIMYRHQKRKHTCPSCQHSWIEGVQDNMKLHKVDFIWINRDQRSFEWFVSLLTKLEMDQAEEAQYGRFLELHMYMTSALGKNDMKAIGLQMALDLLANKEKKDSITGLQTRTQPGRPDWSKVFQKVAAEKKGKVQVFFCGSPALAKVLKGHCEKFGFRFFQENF
# Sequence of NADPH oxidase 4 (Homo sapiens) (Q9NPH5 whole entry, looked up): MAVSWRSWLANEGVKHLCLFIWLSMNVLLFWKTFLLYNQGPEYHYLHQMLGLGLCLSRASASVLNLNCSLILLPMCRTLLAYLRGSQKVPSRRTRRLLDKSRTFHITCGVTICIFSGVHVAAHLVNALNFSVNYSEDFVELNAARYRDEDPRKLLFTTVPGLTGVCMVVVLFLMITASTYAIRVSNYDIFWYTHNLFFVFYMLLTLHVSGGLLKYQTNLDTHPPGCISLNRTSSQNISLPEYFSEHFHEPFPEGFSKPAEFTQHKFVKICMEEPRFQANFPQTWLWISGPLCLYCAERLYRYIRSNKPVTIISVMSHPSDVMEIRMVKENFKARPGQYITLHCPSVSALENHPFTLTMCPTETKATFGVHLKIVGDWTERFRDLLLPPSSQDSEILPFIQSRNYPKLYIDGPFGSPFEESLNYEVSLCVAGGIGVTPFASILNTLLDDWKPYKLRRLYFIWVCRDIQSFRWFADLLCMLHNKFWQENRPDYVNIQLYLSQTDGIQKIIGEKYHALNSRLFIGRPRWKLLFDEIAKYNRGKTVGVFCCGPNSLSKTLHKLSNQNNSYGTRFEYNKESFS
# Sequence of Streptavidin (Streptomyces avidinii) (P22629 whole entry, looked up): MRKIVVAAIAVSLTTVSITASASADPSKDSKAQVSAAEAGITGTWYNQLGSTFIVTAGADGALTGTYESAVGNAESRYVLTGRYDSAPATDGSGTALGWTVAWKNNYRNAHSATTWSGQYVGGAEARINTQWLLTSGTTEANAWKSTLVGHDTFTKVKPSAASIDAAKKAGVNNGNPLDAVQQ
# Sequence of NADPH oxidase 2 (Homo sapiens) (P04839 whole entry, looked up): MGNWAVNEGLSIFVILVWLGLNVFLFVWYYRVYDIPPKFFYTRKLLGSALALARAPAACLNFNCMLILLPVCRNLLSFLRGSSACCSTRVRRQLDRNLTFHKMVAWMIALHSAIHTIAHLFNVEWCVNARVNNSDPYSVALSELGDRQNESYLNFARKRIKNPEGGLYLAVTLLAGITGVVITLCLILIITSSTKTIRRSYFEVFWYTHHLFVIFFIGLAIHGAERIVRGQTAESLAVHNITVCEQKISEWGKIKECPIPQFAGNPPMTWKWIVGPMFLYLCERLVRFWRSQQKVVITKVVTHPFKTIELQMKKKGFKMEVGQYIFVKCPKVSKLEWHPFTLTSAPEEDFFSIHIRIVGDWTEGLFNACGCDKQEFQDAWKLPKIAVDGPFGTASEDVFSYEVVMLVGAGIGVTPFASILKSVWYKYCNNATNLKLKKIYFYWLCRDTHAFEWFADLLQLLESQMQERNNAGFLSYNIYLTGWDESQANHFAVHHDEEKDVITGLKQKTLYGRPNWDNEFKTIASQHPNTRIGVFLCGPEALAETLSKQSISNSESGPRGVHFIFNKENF
# Sequence of Torsin-1A (Homo sapiens) (O14656 whole entry, looked up): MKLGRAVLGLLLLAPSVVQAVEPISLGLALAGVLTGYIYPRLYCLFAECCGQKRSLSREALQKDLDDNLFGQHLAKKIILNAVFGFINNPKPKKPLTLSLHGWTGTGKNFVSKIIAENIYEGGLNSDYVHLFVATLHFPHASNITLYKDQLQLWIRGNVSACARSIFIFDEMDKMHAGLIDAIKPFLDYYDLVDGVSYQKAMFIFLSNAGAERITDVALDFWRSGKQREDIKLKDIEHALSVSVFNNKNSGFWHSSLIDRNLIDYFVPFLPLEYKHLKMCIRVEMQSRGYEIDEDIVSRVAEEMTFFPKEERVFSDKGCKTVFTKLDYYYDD
SMILES,composite z-score [1],z-score [2],z-score [3],z-score [4],z-score [5],composite z-score [6],composite z-score [7],composite z-score [8],composite z-score [9],composite z-score [10],z-score [11],composite z-score [12],z-score [13],z-score [14],z-score [15],z-score [16],z-score [17],z-score [18],z-score [19],z-score [20]
COC(=O)[C@H](Cc1ccccc1)N[C@H](/C=C/C1CC1)[C@@H](O)Cc1ccccc1,-0.711,-1.78 (inactive),-0.555 (inactive),2.59 (inactive),-1.23 (inactive),-0.841,-0.322,-0.795,-0.533,-0.345,1.85 (inactive),-0.235,0.786 (inactive),-0.96 (inactive),-0.868 (inactive),-1.83 (inactive),2.14,0.455 (inactive),0.0154 (inactive),-2.49
C=CC[C@]1(C(N)=O)N=C(c2ccc(OCCCO)cc2)O[C@H]1c1ccccc1,0.555,-1.01 (inactive),-0.717 (inactive),0.652 (inactive),-0.806 (inactive),0.186,-0.168,2.79,2.33,-0.406,-0.0378 (inactive),-0.0057,6.38 (inactive),1.44 (inactive),0.99 (inactive),0.765 (inactive),-0.039,0.737 (inactive),0.676 (inactive),0.145
O=C1OCCC=C[C@H]2OC34C=CCN(Cn5nnc6ccccc65)C(=O)[C@H]3N(CCO)C(=O)[C@@H]4C12 (stereo not given in full),-0.83,-0.208 (inactive),-1.39 (inactive),-1.3 (inactive),-0.688 (inactive),-1.48,-0.251,-1.01,-1.32,-0.61,1.41 (inactive),-0.147,1.03 (inactive),0.793 (inactive),1.08 (inactive),0.601 (inactive),-0.18,1.55 (inactive),1.22 (inactive),1.73
C=C(CCCC)/C(=C/C[C@@H](OC(C)=O)c1cccc(OCCO)c1)c1cnc2ccccc2c1,0.16,-0.82 (inactive),-1.07 (inactive),1.7 (inactive),-0.307 (inactive),0.0063,-0.154,1.17,0.762,2.05,0.776 (inactive),0.201,23.6 (active),6.35 (inactive),2.48 (inactive),1.51 (inactive),0.237,-2.25 (inactive),-0.934 (inactive),-2.22
NC(=O)N1C(=O)C2C(C1=O)C1C=C(CCCO)C2C(C2CC2)N1Cc1cc2c(cc1Br)OCO2 (stereo not given),-0.219,-0.387 (inactive),1.44 (inactive),4.37 (inactive),0.0317 (inactive),0.129,-0.157,0.0457,0.28,0.195,-0.766 (inactive),0.19,4.92 (inactive),0.494 (inactive),-0.23 (inactive),0.357 (inactive),0.415,0.334 (inactive),-0.381 (inactive),-0.344
O=C1[C@H]2C=C(I)[C@H](C[C@@H]2OCCCCO)[C@@]12CO2,-0.163,0.634 (inactive),-0.0455 (inactive),-0.235 (inactive),1.6 (inactive),-0.162,-0.025,0.953,0.625,0.745,-0.989 (inactive),0.0437,1.01 (inactive),-0.171 (inactive),0.282 (inactive),-0.039 (inactive),0.764,-0.0538 (inactive),0.491 (inactive),-0.584
CC(C)[Si](C#C[Si](C(C)C)(C(C)C)C(C)C)(O[C@H](C)c1cn(Cc2ccccc2)nn1)C(C)C,0.0406,-0.182 (inactive),-0.324 (inactive),-0.0848 (inactive),-0.624 (inactive),1.32,-0.0405,0.709,0.5,0.372,1.82 (inactive),0.0509,-0.0395 (inactive),0.0422 (inactive),-0.915 (inactive),0.0635 (inactive),-0.217,0.667 (inactive),-0.748 (inactive),-2.82
C=CCOC(=O)[C@H]1[C@@H]2C(=O)O[C@@H](c3ccccc3)[C@@H](c3ccccc3)N2[C@@H](c2ccc(OCCOC(=O)[C@@H]3C[C@@H]4C(=O)N5CCC[C@H]5C(=O)N4[C@@H]3c3cccc(OCCO)c3)cc2)[C@]12C(=O)Nc1ccc(I)cc12,0.535,-0.402 (inactive),-0.615 (inactive),0.423 (inactive),-0.633 (inactive),0.763,0.944,0.821,0.573,2.18,-0.811 (inactive),1.53,4.52 (inactive),2.5 (inactive),1.25 (inactive),1.5 (inactive),-0.679,1.86 (inactive),0.833 (inactive),1.49
CCCC=C(CCC)[C@@H](NS(=O)(=O)c1ccc(Cl)cc1)c1ccc(C(=O)OC)cc1,-0.16,-0.296 (inactive),-0.382 (inactive),-0.179 (inactive),-0.146 (inactive),0.997,-0.0011,0.771,1.38,-0.562,-1.01 (inactive),0.523,-0.556 (inactive),-0.914 (inactive),-0.338 (inactive),-1.93 (inactive),0.631,0.0199 (inactive),0.249 (inactive),1.39
